We go through 38 compounds from PubChem BioAssay (NCATS).

Results filed as inconclusive are left out. A number with no mark means an inactive call. Active and inactive are the calls of the source. The call rests on the fitted dose curve; in most records, active means well fitted curve in the direction sought with a large enough effect; inconclusive means small, poorly fitted or top-dose-only effect, or another doubt; inactive means no such curve, though single readings can be large; an effect the other way counts as inactive or inconclusive.

Test [1] concerns the target Rap guanine nucleotide exchange factor 3 (Homo sapiens) (UniProt O95398). Nature of the test: Confirmatory qHTS for antagonist of cAMP-regulated guanine nucleotide exchange factor 3 (EPAC1) (AID 1645880). Further: nearly all actives have a fitted effect of over 55% in size. Further: potency means the concentration at half of the fitted maximal effect. The essentials: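 Released BODIPY-GDP fluoresces less than Rap1-bound BODIPY-GDP; the signal is followed at 480/540 nm at 5-min intervals over 30 min, after 5 min at room temperature. Reactions contain 100 nM EPAC1, 250 nM RAP1B-BODIPY-GDP and 50 uM GDP; results are normalized to ATA and DMSO.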

Test [2] shares this target. Briefly: Confirmatory qHTS for agonist of cAMP-regulated guanine nucleotide exchange factor 3 (EPAC1) (AID 1645881). Further: nearly all actives have a fitted effect of over 75% in size. Further: potency means the concentration at half of the fitted maximal effect.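 On activation: EPAC1 catalysed release of BODIPY-GDP from Rap1B seen as fluorescence loss; 100% = effect of cAMP agonist control.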
Test [3] deals with Rap guanine nucleotide exchange factor 4 (Homo sapiens) (UniProt Q8WZA2). Briefly: Confirmatory qHTS for agonist of cAMP-regulated guanine nucleotide exchange factor 4 (EPAC2) (AID 1645884).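 Further: nucleotide exchange releases bodipy-GDP from Rap1 and this lowers its fluorescence; nearly all actives have a fitted effect of over 65% in size.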 Further: potency means the concentration at half of the fitted maximal effect. On activation: on the % scale 0 is the no-effect control and ±100 the full control effect. Background: qHTS replaces the single test concentration by a dilution series.
For test [4] the target is unchanged. Nature of the test: Confirmatory qHTS for antagonist of cAMP-regulated guanine nucleotide exchange factor 4 (EPAC2) (AID 1645885). Further: nearly all actives have a fitted effect of over 25% in size. Further: potency means the concentration at half of the fitted maximal effect. On activity change, negative = inhibition: on the % scale 0 is the no-effect control and ±100 the full control effect.
Test [5] has as its target Rap guanine nucleotide exchange factor 3 (Homo sapiens) (UniProt O95398). Nature of the test: Counterscreen qHTS for antagonist of cAMP-regulated guanine nucleotide exchange factor 3 (EPAC1) (AID 1645888). Further: % of control where 0% means no effect. The essentials: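 Measured: fluorescence of BODIPY-GDP bound to Rap1B, which falls as exchange proceeds. Conditions include 50 uM competing GDP, 5 and 30 min reads, and a later cAMP challenge for antagonist detection.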
A general note: A counterscreen serves to expose hits that act by an unwanted route or on another target.

Sequence of Rap guanine nucleotide exchange factor 4 (Homo sapiens) (Q8WZA2 whole entry, looked up): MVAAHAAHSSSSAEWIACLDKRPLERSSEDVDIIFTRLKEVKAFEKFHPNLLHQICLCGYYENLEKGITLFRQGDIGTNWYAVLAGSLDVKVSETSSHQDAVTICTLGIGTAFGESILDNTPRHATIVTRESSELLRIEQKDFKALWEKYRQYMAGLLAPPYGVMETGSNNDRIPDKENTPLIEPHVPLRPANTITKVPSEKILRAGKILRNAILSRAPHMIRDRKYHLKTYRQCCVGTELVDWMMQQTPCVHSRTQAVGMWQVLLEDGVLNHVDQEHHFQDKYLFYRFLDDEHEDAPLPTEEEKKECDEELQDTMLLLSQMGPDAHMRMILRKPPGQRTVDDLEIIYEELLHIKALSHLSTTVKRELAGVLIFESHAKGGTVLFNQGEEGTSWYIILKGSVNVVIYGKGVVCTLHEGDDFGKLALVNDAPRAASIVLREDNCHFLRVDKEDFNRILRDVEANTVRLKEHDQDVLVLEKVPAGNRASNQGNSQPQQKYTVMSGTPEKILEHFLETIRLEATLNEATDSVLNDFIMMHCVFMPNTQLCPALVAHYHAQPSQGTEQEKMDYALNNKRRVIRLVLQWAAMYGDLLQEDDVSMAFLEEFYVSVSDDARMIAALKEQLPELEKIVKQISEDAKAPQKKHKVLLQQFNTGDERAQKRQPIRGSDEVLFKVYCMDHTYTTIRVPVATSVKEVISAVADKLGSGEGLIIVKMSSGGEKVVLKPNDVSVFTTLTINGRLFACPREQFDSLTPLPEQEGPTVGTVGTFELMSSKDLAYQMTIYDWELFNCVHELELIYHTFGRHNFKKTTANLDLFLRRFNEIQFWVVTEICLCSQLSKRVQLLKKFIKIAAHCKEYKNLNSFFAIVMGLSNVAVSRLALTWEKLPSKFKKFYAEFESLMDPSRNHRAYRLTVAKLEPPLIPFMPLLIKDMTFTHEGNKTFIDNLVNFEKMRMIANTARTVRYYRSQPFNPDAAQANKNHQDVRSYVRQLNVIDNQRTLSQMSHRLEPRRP
Sequence of Rap guanine nucleotide exchange factor 3 (Homo sapiens) (O95398 whole entry, looked up): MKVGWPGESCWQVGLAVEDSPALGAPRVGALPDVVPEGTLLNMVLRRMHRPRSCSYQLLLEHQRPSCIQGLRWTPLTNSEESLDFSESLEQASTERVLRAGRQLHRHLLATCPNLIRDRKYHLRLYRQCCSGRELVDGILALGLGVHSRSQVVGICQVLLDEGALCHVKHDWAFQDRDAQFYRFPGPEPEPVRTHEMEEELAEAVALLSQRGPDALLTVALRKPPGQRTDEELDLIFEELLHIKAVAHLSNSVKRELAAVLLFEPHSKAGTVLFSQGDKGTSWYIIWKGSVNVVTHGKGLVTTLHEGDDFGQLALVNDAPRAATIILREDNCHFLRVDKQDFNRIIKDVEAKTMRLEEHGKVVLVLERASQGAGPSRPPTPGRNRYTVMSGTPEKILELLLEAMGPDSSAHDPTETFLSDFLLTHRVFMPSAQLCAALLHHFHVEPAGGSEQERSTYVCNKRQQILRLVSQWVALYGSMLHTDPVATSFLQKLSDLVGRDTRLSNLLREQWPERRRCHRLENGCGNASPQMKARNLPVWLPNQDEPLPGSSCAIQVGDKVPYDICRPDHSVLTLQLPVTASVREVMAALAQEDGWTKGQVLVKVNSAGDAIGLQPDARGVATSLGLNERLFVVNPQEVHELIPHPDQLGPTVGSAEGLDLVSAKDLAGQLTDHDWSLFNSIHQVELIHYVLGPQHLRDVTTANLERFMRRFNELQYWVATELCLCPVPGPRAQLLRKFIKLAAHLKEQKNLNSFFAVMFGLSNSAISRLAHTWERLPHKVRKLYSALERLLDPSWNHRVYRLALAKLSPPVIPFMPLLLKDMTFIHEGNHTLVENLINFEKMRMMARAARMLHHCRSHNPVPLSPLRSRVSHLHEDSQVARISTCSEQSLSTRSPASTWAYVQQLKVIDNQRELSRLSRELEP

`CCOc1c(Cl)cc(Cl)cc1CNCCSc1nnnn1C`: the Potency entry in test [1], in test [2], in test [3], in test [4] and in test [5] was “inactive” each time.

For `COc1ccc(OC)c(Nc2nc3ccccc3nc2-n2nc(C)cc2C)c1`, the Potency result in test [1], in test [2], in test [3], in test [4] and in test [5] was “inactive” each time.

With `CN(C)C(CNS(=O)(=O)c1ccc(Cl)cc1)c1cccnc1` (stereo not given), the Potency entry in test [1], in test [2], in test [3], in test [4] and in test [5] was “inactive” each time.

For the compound `COC(=O)c1ccccc1NC(=O)CN1C(=O)COc2ccccc21`, the Potency entry in test [1], in test [2], in test [3] and in test [5] was “inactive” in each case. For the same compound, the outcome in test [4] is “inactive [at 12.7 µM]”.

`CC(=O)N1N=C(N)SC1c1ccc(Cl)c(Cl)c1` (stereo not given): the Potency entry in test [1], in test [2] and in test [4] was “inactive” throughout. The activation in test [3] was -0.153% [at 17.1 µM, percent relative to cAMP agonist control]. In addition, the activity change, negative = inhibition in test [5] is -0.904% [at 30.8 µM].

Regarding `CCCCn1c(N)c(N(CCC(C)C)C(=O)Cc2ccc(S(=O)(=O)N3CCOCC3)s2)c(=O)[nH]c1=O`, the Potency entry in test [1], in test [2], in test [3], in test [4] and in test [5] was “inactive” each time.

Consider `O=C1C(=Cc2cn(-c3ccccc3)nc2-c2ccc(OCc3ccccc3)cc2)SC(=S)N1CCS(=O)(=O)O`, for which the Potency in test [1] was 33.8 µM (active). The Potency entry in test [2], in test [3], in test [4] and in test [5] was “inactive” in each case.

Consider `N#CC(=Cc1ccc(-c2ccccc2)cc1)C(=O)c1ccccc1`, for which, in test [1], the Potency is 39.8 µM (active). The Potency entry in test [2] and in test [4] was “inactive” each time. Also, the activation in test [3] is 0.543% [at 17.1 µM, percent relative to cAMP agonist control]. The activity change, negative = inhibition in test [5] was -16.6% [at 30.8 µM].

Regarding `COc1ccc(S(=O)(=O)N2CCCCCC2)cc1C(=O)N1CCCC(C(F)(F)F)C1` (stereo not given), the Potency entry in test [1], in test [2] and in test [4] was “inactive” throughout. Moreover, in test [3], the activation was 2.27% [at 17.1 µM, percent relative to cAMP agonist control]. Moreover, the activity change, negative = inhibition in test [5] was -17.4% [at 30.8 µM].

`CCN(CC)c1ccc2cc(-c3nc(-c4ccccc4F)no3)c(=O)oc2c1`: the Potency result in test [1] and in test [5] was “inactive” in each case. The Potency in test [2] was 50.1 µM (active); in test [3] it was 5.01 µM (active); in test [4] it was 4.78 µM (active).

As for `CC1CN(C(=O)N2CCOCC2)CCN1C(=O)N1CCOCC1` (stereo not given), the Potency entry in test [1], in test [2], in test [3], in test [4] and in test [5] was “inactive” in each case.

Turning to `CCSc1nc2ccccc2c(=O)n1C1CCOC(C)(C)C1` (stereo not given), the Potency entry in test [1], in test [2], in test [3], in test [4] and in test [5] was “inactive” in each case.

On to `O=C(CCN1C(=O)S/C(=C\c2ccccc2)C1=O)Nc1ccc(S(=O)(=O)Nc2nccs2)cc1`, for which, in test [1], the Potency is 39.8 µM (active). For the same compound, the Potency entry in test [2] and in test [4] was “inactive” each time. In test [3], the activation is 1.67% [at 17.1 µM, percent relative to cAMP agonist control]. For the same compound, the activity change, negative = inhibition in test [5] was -0.356% [at 30.8 µM].

Take `O=C1Nc2ccccc2SC1c1ccccc1` (stereo not given): the Potency entry in test [1], in test [2] and in test [4] was “inactive” each time. Besides, the activation in test [3] was 3.23% [at 17.1 µM, percent relative to cAMP agonist control]. In addition, the activity change, negative = inhibition in test [5] was -15.7% [at 30.8 µM].

Regarding `CN(c1ccc(C(=O)NCc2ccc3c(c2)OCO3)cc1)S(=O)(=O)c1ccccc1`, the Potency result in test [1], in test [2], in test [3], in test [4] and in test [5] was “inactive” each time.

As to `Cc1ccc(C)c(-n2c3nc(=O)[nH]c(=O)c-3cc3cc([N+](=O)[O-])ccc32)c1`, in test [1], the Potency is 47.8 µM (active). The Potency entry in test [2], in test [3], in test [4] and in test [5] was “inactive” each time.

For `CC(C)C[C@H](NC(=O)[C@H](Cc1ccccc1)n1c(=O)[nH]c2ccccc2c1=O)C(=O)N1CCC(C(=O)O)CC1`, the Potency entry in test [1], in test [2], in test [3], in test [4] and in test [5] was “inactive” throughout.

With `COc1cccc(NC(=O)CSc2nnc3[nH]c(=O)cc(-c4ccccc4)n23)c1`, the Potency entry in test [1], in test [2], in test [3], in test [4] and in test [5] was “inactive” in each case.

For `CCNC(=O)C1(C)CCN(C(=O)c2ccc(C(=O)OC)cc2)C1` (stereo not given), the Potency entry in test [1], in test [2], in test [3], in test [4] and in test [5] was “inactive” in each case.

With `CCOC(=O)CSc1ccc2nnc(-c3ccccc3)n2n1`, the Potency result in test [1], in test [2] and in test [4] was “inactive” throughout. Besides, in test [3], the activation is 7.87% [at 17.1 µM, percent relative to cAMP agonist control]. The activity change, negative = inhibition in test [5] was -6.6% [at 30.8 µM].

In the case of `O=C1NN(c2cccc(Br)c2)C(=O)/C1=C/c1ccc(-c2cc([N+](=O)[O-])ccc2O)o1`, the Potency in test [1] was 16.9 µM (active). The Potency result in test [2], in test [3], in test [4] and in test [5] was “inactive” throughout.

For `CCOC(=O)C(Cc1ccc(NC(=O)/C(=C\c2ccccc2)NC(=O)c2ccccc2)cc1)N1C(=O)c2ccccc2C1=O` (stereo not given), the Potency result in test [1], in test [2], in test [3], in test [4] and in test [5] was “inactive” throughout.

As for `O=C(O)c1ccc(C=C(c2nc3ccccc3s2)c2nc3ccccc3s2)cc1`, the Potency in test [1] was 42.6 µM (active). For the same compound, the Potency entry in test [2], in test [3], in test [4] and in test [5] was “inactive” in each case.

For the compound `Cc1ccc([C@H]2C(C(=O)O)=CC[C@@H](c3ccc(Cl)c(Cl)c3)N2S(=O)(=O)c2ccc(C)cc2)cc1`, in test [1], the Potency is 56.2 µM (active). The Potency result in test [2] and in test [4] was “inactive” throughout. Further, the activation in test [3] was 12.8% [at 17.1 µM, percent relative to cAMP agonist control]. Also, in test [5], the activity change, negative = inhibition was -5.89% [at 30.8 µM].

With `O=C1OC(c2ccccc2)/C(=C(/O)c2ccccc2)C1=O` (stereo not given), the Potency entry in test [1], in test [2] and in test [4] was “inactive” throughout. For the same compound, in test [3], the activation is 9.85% [at 17.1 µM, percent relative to cAMP agonist control]. Besides, in test [5], the activity change, negative = inhibition is -5.63% [at 30.8 µM].

As for `Cc1cc(OC(C)C(=O)NCCc2c[nH]c3ccccc23)c2c(C)cc(=O)oc2c1` (stereo not given), the Potency entry in test [1], in test [2], in test [3], in test [4] and in test [5] was “inactive” each time.

For the compound `CC(C)Cn1c(N)c(C(=O)NCC2CCCO2)c2nc3ccccc3nc21` (stereo not given), in test [1], the Potency is 21.3 µM (active). Further, the Potency result in test [2], in test [3], in test [4] and in test [5] was “inactive” each time.

With `NC(=O)c1cc2ccccc2o/c1=N\NC(=O)c1ccncc1`, the Potency entry in test [1], in test [2] and in test [4] was “inactive” each time. The activation in test [3] is 1.92% [at 17.1 µM, percent relative to cAMP agonist control]. Further, in test [5], the activity change, negative = inhibition was -2.29% [at 30.8 µM].

In the case of `Cc1ccc(NC(=O)c2c(NC(=O)C(F)(F)F)sc3c2CCCCC3)cc1`, in test [1], the Potency is 84.9 µM (active). Further, the Potency result in test [2], in test [3], in test [4] and in test [5] was “inactive” each time.

For `COc1cccc(C(=O)C2=NN(C(C)=O)CC2c2ccco2)c1` (stereo not given), the Potency result in test [1], in test [2], in test [3], in test [4] and in test [5] was “inactive” in each case.

`CCn1c2ccccc2c2cc(NC(=O)CSc3nnc(-c4cccc(C)c4)o3)ccc21`: the Potency result in test [1], in test [2] and in test [4] was “inactive” throughout. Besides, in test [3], the activation was 3.98% [at 17.1 µM, percent relative to cAMP agonist control]. In addition, in test [5], the activity change, negative = inhibition was 9.03% [at 30.8 µM].

As for `Cc1ccc(NC(=O)CN(C)C(=O)COC(=O)C2=COCCO2)cc1`, the Potency entry in test [1], in test [2] and in test [4] was “inactive” in each case. The activation in test [3] was 6.32% [at 17.1 µM, percent relative to cAMP agonist control]. In addition, the activity change, negative = inhibition in test [5] is -1.81% [at 30.8 µM].

As to `COc1cc(S(=O)(=O)Nc2ccc(C)cc2)ccc1N=Cc1c(C)c(C#N)c(=O)n(C)c1O`, the Potency entry in test [1], in test [2], in test [3], in test [4] and in test [5] was “inactive” throughout.

Turning to `O=C(O)c1ccccc1N/N=C/C1=C(N2CCOCC2)C(=C\c2ccccc2)/CC1`, the Potency in test [1] is 67.5 µM (active). The Potency result in test [2], in test [3], in test [4] and in test [5] was “inactive” in each case.

On to `CCOC(=O)COc1ccc(Br)cc1/C=C\c1[nH]c(=O)[nH]c(=O)c1[N+](=O)[O-]`, for which, in test [1], the Potency is 20 µM (active). Besides, the Potency result in test [2] and in test [4] was “inactive” throughout. Moreover, the activation in test [3] was 4.81% [at 17.1 µM, percent relative to cAMP agonist control]. The activity change, negative = inhibition in test [5] is -24.7% [at 30.8 µM].

In the case of `CN1N=C(C(C)(C)C)CC1=O`, the Potency result in test [1], in test [2], in test [3], in test [4] and in test [5] was “inactive” in each case.

Consider `CSCCC(C(=O)O)N1C(=O)c2ccc(C(=O)O)cc2C1=O` (stereo not given), for which the Potency result in test [1], in test [2] and in test [4] was “inactive” each time. Also, the activation in test [3] is 4.67% [at 17.1 µM, percent relative to cAMP agonist control]. The activity change, negative = inhibition in test [5] was -1.74% [at 30.8 µM].

Regarding `Oc1ccc(N=Cc2c(O)ccc3ccccc23)cc1`, the Potency result in test [1], in test [2] and in test [4] was “inactive” throughout. For the same compound, in test [3], the activation was 11.7% [at 17.1 µM, percent relative to cAMP agonist control]. In addition, the activity change, negative = inhibition in test [5] was -17% [at 30.8 µM].
